# Data reported in PubChem BioAssay AID1159580 (chemical genetic matrix, 2015).
# “And” between values parts separate entries of the source, which are not always exact repeats. Equal values may be shown once. The campaign covered roughly 5,500 compounds. About 2,000 (36%) were called active. Not shown: some 18% with an inconclusive outcome. The list shows a part of the results. A number with no mark means an inactive call. No stated cut-off is given here; in the data, active means normalized growth mostly below about 0.91 (no sharp cut-off); inconclusive means no clear call, values can overlap the other calls; inactive means mostly above about 0.92.
# Experiment: chemical genetic growth profiling, strain panel (AID 1159580);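 further: tested at 20 µM; growth read once vehicle control cultures reached saturation at 30 °C; 1 = growth at the plate median or of vehicle wells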
# Conditions: S. cerevisiae deletion strains, growth OD
smiles,measurement,setting,value
Cc1onc(-c2ccccc2)c1C(=O)NC1C(=O)N2[C@@H]1SC(C)(C)[C@@H]2C(=O)O (some centres not stated),normalized growth,"locus YAL013W, strain DEP1, stronger effect = lower value",1.01
same,normalized growth,"locus YAL021C, strain ccr4, stronger effect = lower value",1.02
same,normalized growth,"locus YAL026C, strain drs2, stronger effect = lower value",1.01
same,normalized growth,"locus YAL030W, strain snc1, stronger effect = lower value",1.02
same,normalized growth,"locus YBL061C, strain skt5, stronger effect = lower value",1.02
same,normalized growth,"locus YBR009C, strain hhf1, stronger effect = lower value",1.02
same,normalized growth,"locus YBR021W, strain FUR4, stronger effect = lower value",0.99
same,normalized growth,"locus YBR023C, strain chs3, stronger effect = lower value",1.02
same,normalized growth,"locus YBR171W, strain sec66, stronger effect = lower value",1.02
same,normalized growth,"locus YBR229C, strain ROT2, stronger effect = lower value",1
same,normalized growth,"locus YBR231C, strain swc5, stronger effect = lower value",1.01
same,normalized growth,"locus YBR279W, strain paf1, stronger effect = lower value",1.01
same,normalized growth,"locus YCL011C, strain gbp2, stronger effect = lower value",1.03
same,normalized growth,"locus YCL016C, strain dcc1, stronger effect = lower value",1.06
same,normalized growth,"locus YCL029C, strain bik1, stronger effect = lower value",1.02
same,normalized growth,"locus YCL061C, strain MRC1, stronger effect = lower value",1.02
same,normalized growth,"locus YCL069W, strain vba3, stronger effect = lower value",1.02
same,normalized growth,"locus YCR088W, strain abp1, stronger effect = lower value",1.02
same,normalized growth,"locus YDL005C, strain med2, stronger effect = lower value",1.01
same,normalized growth,"locus YDL035C, strain GPR1, stronger effect = lower value",1
same,normalized growth,"locus YDL040C, strain nat1, stronger effect = lower value",1.01
same,normalized growth,"locus YDL074C, strain BRE1, stronger effect = lower value",1.03
same,normalized growth,"locus YDL101C, strain DUN1, stronger effect = lower value",1.02
same,normalized growth,"locus YDL134C, strain PPH21, stronger effect = lower value",1
same,normalized growth,"locus YDL185W, strain tfp1, stronger effect = lower value",1.01
same,normalized growth,"locus YDL192W, strain arf1, stronger effect = lower value",1.01
same,normalized growth,"locus YDR001C, strain nth1, stronger effect = lower value",1.01
same,normalized growth,"locus YDR069C, strain doa4, stronger effect = lower value",1.01
same,normalized growth,"locus YDR101C, strain arx1, stronger effect = lower value",1.01
same,normalized growth,"locus YDR137W, strain rgp1, stronger effect = lower value",1.04
same,normalized growth,"locus YDR150W, strain NUM1, stronger effect = lower value",1.01
same,normalized growth,"locus YDR159W, strain sac3, stronger effect = lower value",1
same,normalized growth,"locus YDR162C, strain NBP2, stronger effect = lower value",1.01
same,normalized growth,"locus YDR195W, strain ref2",0.996
same,normalized growth,"locus YDR297W, strain sur2, stronger effect = lower value",1.01
same,normalized growth,"locus YDR318W, strain mcm21, stronger effect = lower value",1.01
same,normalized growth,"locus YDR334W, strain swr1, stronger effect = lower value",1.02
same,normalized growth,"locus YDR335W, strain msn5, stronger effect = lower value",1.02
same,normalized growth,"locus YDR388W, stronger effect = lower value",1.01
same,normalized growth,"locus YDR392W, strain spt3, stronger effect = lower value",0.959
same,normalized growth,"locus YDR502C, strain sam2, stronger effect = lower value",1.01
same,normalized growth,"locus YEL003W, strain gim4, stronger effect = lower value",0.988
same,normalized growth,"locus YEL037C, strain rad23, stronger effect = lower value",1.01
same,normalized growth,"locus YEL061C, strain CIN8 (second series), stronger effect = lower value",1
same,normalized growth,"locus YEL061C, strain CIN8, stronger effect = lower value",1.01
same,normalized growth,"locus YER015W, strain faa2, stronger effect = lower value",1.01
same,normalized growth,"locus YER016W, strain bim1, stronger effect = lower value",1.03
same,normalized growth,"locus YER110C, stronger effect = lower value",1.01
same,normalized growth,"locus YER111C, strain swi4, stronger effect = lower value",1.01
same,normalized growth,"locus YER155C, strain BEM2 (second series), stronger effect = lower value",1.02
same,normalized growth,"locus YER155C, strain BEM2, stronger effect = lower value",1.01
same,normalized growth,"locus YER167W, strain BCK2, stronger effect = lower value",1.01
same,normalized growth,"locus YFR010W, strain ubp6, stronger effect = lower value",1.01
same,normalized growth,"locus YGL078C, strain dbp3, stronger effect = lower value",0.998
same,normalized growth,"locus YGL086W, strain mad1, stronger effect = lower value",0.991
same,normalized growth,"locus YGL167C, strain pmr1, stronger effect = lower value",1.02
same,normalized growth,"locus YGL173C, strain kem1, stronger effect = lower value",1.01
same,normalized growth,"locus YGL227W, strain vid30, stronger effect = lower value",1.02
same,normalized growth,"locus YGL240W, strain doc1, stronger effect = lower value",1.02
same,normalized growth,"locus YGL248W, strain PDE1, stronger effect = lower value",1
same,normalized growth,"locus YGL253W, strain hxk2, stronger effect = lower value",1.02
same,normalized growth,"locus YGR078C, strain PAC10, stronger effect = lower value",1.02
same,normalized growth,"locus YGR135W, strain pre9, stronger effect = lower value",1.01
same,normalized growth,"locus YGR229C, strain SMI1, stronger effect = lower value",1
same,normalized growth,"locus YGR252W, strain gcn5, stronger effect = lower value",0.939
same,normalized growth,"locus YHR013C, strain ard1, stronger effect = lower value",1.22 [resistant] (active)
same,normalized growth,"locus YHR027C, strain rpn1, stronger effect = lower value",1.02
same,normalized growth,"locus YHR030C, strain SLT2, stronger effect = lower value",1.01 and 0.989
same,normalized growth,"locus YHR079C, strain IRE1 (second series), stronger effect = lower value",1.01
same,normalized growth,"locus YHR079C, strain IRE1, stronger effect = lower value",0.965
same,normalized growth,"locus YHR094C, strain hxt1, stronger effect = lower value",1.01
same,normalized growth,"locus YHR129C, strain ARP1, stronger effect = lower value",1.01
same,normalized growth,"locus YHR142W, strain chs7, stronger effect = lower value",1.02
same,normalized growth,"locus YHR200W, strain rpn10, stronger effect = lower value",1.02
same,normalized growth,"locus YIL066C, strain RNR3, stronger effect = lower value",1.01
same,normalized growth,"locus YIL073C, strain SPO22, stronger effect = lower value",1.01
same,normalized growth,"locus YIL125W, strain kgd1, stronger effect = lower value",1.01
same,normalized growth,"locus YIR030C, strain dcg1, stronger effect = lower value",1.02
same,normalized growth,"locus YJL092W, strain hpr5, stronger effect = lower value",1.02
same,normalized growth,"locus YJL095W, strain BCK1 (second series), stronger effect = lower value",1.02
same,normalized growth,"locus YJL095W, strain BCK1, stronger effect = lower value",1.01 and 0.989
same,normalized growth,"locus YJL115W, strain asf1, stronger effect = lower value",1.01
same,normalized growth,"locus YJL129C, strain trk1, stronger effect = lower value",0.994
same,normalized growth,"locus YJL134W, strain LCB3, stronger effect = lower value",1.01
same,normalized growth,"locus YJL154C, strain vps35, stronger effect = lower value",1.02
same,normalized growth,"locus YJL164C, strain tpk1, stronger effect = lower value",1.02
same,normalized growth,"locus YJL166W, strain qcr8, stronger effect = lower value",1.03
same,normalized growth,"locus YJL168C, strain set2, stronger effect = lower value",1
same,normalized growth,"locus YJL187C, strain SWE1 (second series), stronger effect = lower value",1.01
same,normalized growth,"locus YJL187C, strain SWE1, stronger effect = lower value",1.02
same,normalized growth,"locus YJR043C, strain POL32, stronger effect = lower value",1.02
same,normalized growth,"locus YJR066W, strain TOR1, stronger effect = lower value",0.933
